# Experimental data published in the supplement of paper PMC12819154, “High-throughput peptide-centric local stability assay extends protein–ligand identification to membrane proteins, tissues and bacteria” (Nature Structural & Molecular Biology, 2025).
# Biological target: UniProt P0AEZ1
# Test: log2 fold change of tryptic peptide abundance, ligand vs vehicle (limited proteolysis) (log2 ratio); higher = more trypsin-susceptible (destabilized)
# Details: peptide sequence: DYWNNGIR; peptide start residue: 105; ligand concentration: 5 mM; sample: E. coli desalted lysate; replicate design: treated before aliquoting
# Protocol: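 HT-PELSA: desalted E. coli K-12 BW25113 lysate (with 12 mM MgCl2) incubated with 5 mM ATP (pH 7) or water for 30 min at 25 C, then a 4 min trypsin pulse at 22 C. Peptides were quantified by DIA-MS (4 replicates). Value is the peptide log2 fold change (treated/control); negative = stabilized. Scale: negative = ligand-stabilized region.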
# 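Further: lysate desalted by size exclusion to strip endogenous ATP, peptide intensities built from DIA-NN precursor signals, and peptides missing any value discarded before comparison.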
# UniProt P0AEZ1, sequence (P0AEZ1 whole entry): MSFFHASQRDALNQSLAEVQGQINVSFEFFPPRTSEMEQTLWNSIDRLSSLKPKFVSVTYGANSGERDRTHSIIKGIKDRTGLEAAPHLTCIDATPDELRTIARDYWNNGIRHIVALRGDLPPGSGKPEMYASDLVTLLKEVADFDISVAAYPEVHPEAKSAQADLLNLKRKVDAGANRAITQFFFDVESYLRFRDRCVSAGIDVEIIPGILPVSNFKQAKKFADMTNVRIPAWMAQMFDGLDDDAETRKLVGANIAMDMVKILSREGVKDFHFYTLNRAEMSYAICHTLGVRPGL
row,SMILES,log2 fold change
1,Nc1ncnc2c1ncn2[C@@H]1O[C@H](COP(=O)(O)OP(=O)(O)OP(=O)(O)O)[C@@H](O)[C@H]1O [adenosine 5'-triphosphate],-1.01
